Reference: PubChem BioAssay (NCATS)
“And” between values parts separate entries of the source, which are not always exact repeats. Equal entries are not always repeated. Results filed as inconclusive are left out. Some compounds were tested as several samples or in several runs, with calls that do not always agree. The source made the active and inactive calls. Calls follow the shape of the dose curve; as a rule, active = well fitted curve in the direction sought with a large enough effect; inconclusive = small, poorly fitted or top-dose-only effect, or another doubt; inactive = no such curve, though single readings can be large; an effect the other way counts as inactive or inconclusive.

Legend:
[1] = Viability qHTS for spleen associated tyrosine kinase inhibitor (SYKi) naive MV4-11 cells (AID 1963823); also: nearly all actives have a fitted effect of over 40% in size
In short: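 qHTS, SYK inhibitor-naive MV4-11; 500 cells/well; 72 hr compound exposure, 37 C; CellTiter-Glo added, 10 min RT; luminescence read.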

[2] = Viability qHTS for spleen associated tyrosine kinase inhibitor (SYKi) drug resistant MV4-11 cells (AID 1963824); also: nearly all actives have a fitted effect of over 35% in size
In short: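 CellTiter-Glo luminescence, read 10 min after reagent addition, reports viability after a 72 hr compound exposure. Cells are an MV4-11 line made resistant to SYK inhibition, seeded at 500 per well onto compound-containing plates.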

[3] = Quantitative highthroughput screen to assess conditional lethalithy of NOMO1 cells grown in RPMI1640 with untreated serum (RPMI+s) (AID 1963876); also: nearly all actives have a fitted effect of over 35% in size;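 as to Viability: 100% = DMSO wells and 0% = empty wells without cells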
In short: (§1)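 Each medium arm—HPLM with 10% dialyzed FBS, or RPMI1640 with 5 mM glucose and 10% untreated or dialyzed FBS—was screened against an 11-point, 3-fold compound titration for 48 h at 37 °C, with CellTiter-Glo luminescence as endpoint.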

[4] = Quantitative highthroughput screen to assess conditional lethalithy of NOMO1 cells grown in Human Plasma-Like Medium with dialyzed fetal bovine serum (HPLM+ds) (AID 1963878); also: nearly all actives have a fitted effect of over 35% in size;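 as to Viability: 100% = DMSO wells and 0% = empty wells on each plate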
In short: as §1

[5] = Quantitative highthroughput screen to assess conditional lethalithy of P12 Ichikawa cells grown in Human Plasma-Like Medium with dialyzed fetal bovine serum (HPLM+ds) (AID 1963879); conditions: Potency: viability; also: nearly all actives have a fitted effect of over 35% in size; as to Viability: series mostly up to about 46 µM
In short: as §1

[6] = Quantitative highthroughput screen to assess conditional lethalithy of P12 Ichikawa cells grown in RPMI1640 with dialyzed fetal bovine serum (RPMI+ds) (AID 1963880); conditions: Potency: P12-Ichikawa viability; also: nearly all actives have a fitted effect of over 35% in size;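 as to Viability: 100% = DMSO wells and 0% = empty wells on each plate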
In short: as §1

[7] = Quantitative highthroughput screen to assess conditional lethalithy of P12 Ichikawa cells grown in RPMI1640 with untreated serum (RPMI+s) (AID 1963881); conditions: Potency: viability; also: nearly all actives have a fitted effect of over 35% in size;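 as to Viability: series mostly up to about 46 µM; 100% = DMSO wells and 0% = empty wells without cells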
In short: as §1

[8] = Quantitative highthroughput screen to assess conditional lethalithy of SEM cells grown in Human Plasma-Like Medium with dialyzed fetal bovine serum (HPLM+ds) (AID 1963882); also: nearly all actives have a fitted effect of over 35% in size; as to Viability: series mostly up to about 46 µM
In short: as §1

[9] = Quantitative highthroughput screen to assess conditional lethalithy of SEM cells grown in RPMI1640 with unreated serum (RPMI+s) (AID 1963883); also: nearly all actives have a fitted effect of over 35% in size;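 as to Viability: 100% = DMSO wells and 0% = empty wells without cells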
In short: as §1

[10] = Quantitative highthroughput screen to assess conditional lethalithy of SEM cells grown in RPMI1640 with dialyzed fetal bovine serum (RPMI+ds) (AID 1963884); also: nearly all actives have a fitted effect of over 35% in size;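 as to Viability: series mostly up to about 46 µM; 100% = DMSO control wells and 0% = empty wells without cells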
In short: as §1

[11] = Cellular viability qHTS for adrenocortical cancer (ACC) cell line SW-13 (AID 1963989); conditions: SW-13 ACC cells viability, CellTiter-Glo, 48 h; activity (max response): stronger effect = lower value; also: nearly all actives have a fitted effect of over 65% in size;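 as to activity (max response): cells grown in serum-free medium with ITS supplement; % is scaled to controls: 0 for no effect and ±100 for the full control effect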
In short: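 Viability was read as CellTiter-Glo luminescence after 48 h compound treatment (up to 46 uM final) of SW-13 cells grown serum-free; titration curves were fit with a four-parameter logistic model to give IC50 and efficacy.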

[12] = Cellular viability qHTS for adrenocortical cancer (ACC) cell line NCI-H295R (AID 1963990); also: nearly all actives have a fitted effect of over 60% in size
In short: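 CellTiter-Glo ATP luminescence, read 48 h after compound addition, measured viability of NCI-H295R adrenocortical cells grown serum-free with ITS. Final concentrations spanned up to 46 uM. Data normalized to DMSO and doxorubicin, fitted for IC50 and maximal response.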

[13] = Quantitative highthroughput screen to assess conditional lethalithy of NOMO1 cells grown in RPMI1640 with dialyzed fetal bovine serum (RPMI+ds) (AID 1963877); also: nearly all actives have a fitted effect of over 30% in size;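 as to Viability: series mostly up to about 46 µM; 100% = DMSO control wells and 0% = empty wells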
In short: as §1
Potency is read from the fitted curve at half-maximal effect.

| SMILES | Potency [1] | Potency [2] | Potency [3] | Potency [4] | Potency [5] | Potency [6] | Potency [7] | Potency [8] | Potency [9] | Potency [10] | Potency [11] | Potency [12] | Potency [13] | activity (max response) [11] |
| --- | --- | --- | --- | --- | --- | --- | --- | --- | --- | --- | --- | --- | --- | --- |
| CC(C)C[C@H](NC(=O)[C@@H](NC(=O)c1cccc(-c2ccccc2)n1)[C@@H](C)O)B(O)O | 14.6 nM (active) and 25.7 nM (active) | 20.4 nM (active) | 74.3 nM (active) | 66.2 nM (active) | 52.6 nM (active) | 59 nM (active) | 37.2 nM (active) | 14.8 nM (active) | 13.2 nM (active) | 14.8 nM (active) | 0.285 µM (active) | 0.18 µM (active) | – | – |
| CC[C@@H]1C(=O)N(C)c2cnc(Nc3ccc(C(=O)NC4CCC(N5CCN(CC6CC6)CC5)CC4)cc3OC)nc2N1C(C)C (stereo partly specified) | 20.6 nM (active) | 23.1 nM (active) and 9.2 nM (active) and 16.6 nM (active) | 93.5 nM (active) | – | 33.2 nM (active) | – | 74.3 nM (active) | 29.6 nM (active) | 83.3 nM (active) | 59 nM (active) | 0.0501 µM (active) | 1.41 µM (active) | 74.3 nM (active) | – |
| C[C@@H](NC(=O)c1ncnc(N)c1Cl)c1ncc(C(=O)Nc2cc(C(F)(F)F)c(Cl)cn2)s1 | 9200 nM (active) | 16600 nM (active) | inactive | – | inactive | – | inactive | inactive | inactive | inactive | 20 µM (active) | – | inactive | – |
| O=C(O)CCNc1cc(N2CCc3ccccc3CC2)nc(-c2ccccn2)n1 | inactive | inactive | inactive | – | – | – | – | inactive | inactive | inactive | – | inactive | inactive | 0.209% (inactive) |
| COc1cc(F)c(F)c(Nc2ccc(I)cc2F)c1NS(=O)(=O)C1(C[C@H](O)CO)CC1 | 332 nM (active) | 525 nM (active) | inactive | – | – | – | inactive | – | 20900 nM (active) | – | 14.1 µM (active) | 20 µM (active) | inactive | – |
| NS(=O)(=O)c1cc2c(cc1Cl)NC=NS2(=O)=O | inactive | inactive | inactive | inactive | inactive | inactive | inactive | inactive | inactive | inactive | – | inactive | – | 2.09% (inactive) and 0.632% (inactive) |
| Oc1ccc(OCc2ccccc2)cc1 | 5900 nM (active) | inactive and 8.33 µM (active) | inactive | – | 7430 nM (active) | – | 3720 nM (active) | – | – | – | – | inactive | 18700 nM (active) | 12.2% (inactive) |
| Cc1cnc(-c2cnc(NCCNc3ccc(C#N)cn3)nc2-c2ccc(Cl)cc2Cl)[nH]1 | 14600 nM (active) | 13000 nM (active) | inactive | – | – | – | – | – | – | – | – | inactive | inactive | – |
| COc1ccc2c(c1)c(C1=C(c3c[nH]c4ccccc34)C(=O)NC1=O)cn2CCCN(C)C | 148 nM (active) | 332 nM (active) | inactive | – | inactive | – | inactive | – | – | – | 15.8 µM (active) | – | inactive | – |
| C[C@H]1[C@@H](OC(=O)CCC(=O)O)O[C@@H]2O[C@@]3(C)CC[C@@H]4[C@H](C)CC[C@@H]1[C@@]24OO3 | 934 nM (active) | 1160 nM (active) | 1660 nM (active) | 2090 nM (active) | 11800 nM (active) | 6620 nM (active) | 5260 nM (active) | 4690 nM (active) | 3720 nM (active) | 4180 nM (active) | – | – | – | – |
| CC1=C[C@@H]2[C@@H]([C@@H](O)C[C@@]3(C)[C@H]2C[C@@H](C)[C@]3(O)C(=O)CO)[C@@]2(C)Cc3cnn(-c4ccccc4)c3C=C12 | 731 nM (active) | 1030 nM (active) | inactive | – | – | – | – | 37.2 nM (active) | – | 52.6 nM (active) | 22.4 µM (active) | 8.91 µM (active) | inactive | – |
| COC(c1ccccc1)(c1ccccc1)[C@H](Oc1nc(C)cc(C)n1)C(=O)O | inactive | inactive | inactive | – | – | – | – | – | – | – | – | inactive | inactive | – |
| COc1ccc2cc([C@H](C)C(=O)O)ccc2c1 | inactive | inactive | inactive | – | inactive | – | inactive | – | 9350 nM (active) | 10500 nM (active) | – | – | inactive | 13.9% (inactive) and -10.9% (inactive) |
| c1cc(-c2cnn3cc(-c4ccc(OCCN5CCCCC5)cc4)cnc23)ccn1 | 20.6 nM (active) | 20.6 nM (active) and 20.9 nM (active) | inactive | – | – | inactive | – | inactive | inactive | inactive | 11.2 µM (active) | 12.6 µM (active) | inactive | – |
| CC(C)c1cc(-c2n[nH]c(=O)n2-c2ccc3c(ccn3C)c2)c(O)cc1O | 9.2 nM (active) and 9.3 nM (active) | 11.6 nM (active) and 16.6 nM (active) | 118 nM (active) | – | – | – | – | 74.3 nM (active) | 59 nM (active) | – | 0.282 µM (active) | 0.0126 µM (active) | 93.5 nM (active) | – |
| COc1ccc2c(Oc3ccc(NC(=O)c4c(C)n(CC(C)(C)O)n(-c5ccccc5)c4=O)nc3)ccnc2c1 | 166 nM (active) | 332 nM (active) | inactive | – | inactive | – | – | – | – | – | – | inactive | inactive | -3.94% (inactive) |
| O=C(c1ccc(OCCN2CCCCC2)cc1)c1c(-c2ccc(O)cc2)sc2cc(O)ccc12 | 14.8 µM (active) and 16.4 µM (active) | 13.3 µM (active) and 16.6 µM (active) and 10.3 µM (active) | inactive | – | – | – | – | – | inactive | – | 20.6 µM (active) and 25.1 µM (active) | 9.2 µM (active) and 31.6 µM (active) | inactive | – |
